The campaign covered roughly 290,000 compounds. About 1,800 (0.62%) were called active. Cut-off read from the data, not from the text of the source: active = inhibition above about 50%; inactive = the rest. Only a selection was taken, and actives are over-represented in it overall. Peptide text beside a SMILES is read from it. * marks the point of attachment. OBn = c1ccc(CO*)cc1
Assay: NOD2 signaling inhibitors, cell-based, luminescence, uHTS, HEK293 (AID 1566)
Conditions: HEK293 NOD2/NF-kB luciferase reporter, at 4 µM, stronger effect = higher value

| Structure (SMILES) | inhibition |
| --- | --- |
| COc1ccc(-c2noc(CCCC(=O)O)n2)cc1 | 57.7% (active) |
| COc1ccccc1CNC(=O)N1CCN(c2ccccc2C)CC1 | 71% (active) |
| CCS(=O)(=O)C1=NN2C(=N)/C(=C\c3ccc(OS(=O)(=O)c4ccccc4)c(OC)c3)C(=O)N=C2S1 | 12.5% (inactive) |
| CCOC(=O)c1ccc(NC(=O)C2CCCO2)cc1 (stereo unspecified) | -21.8% (inactive) |
| Cc1cc(/C=N/Nc2ccc([N+](=O)[O-])cn2)c(C)n1-c1ccccc1 | 8.4% (inactive) |
| COc1ccc(N2CCN(C(=O)Cn3c(=O)[nH]c4ccsc4c3=O)CC2)cc1 | 0.6% (inactive) |
| Cc1ccc(S(=O)(=O)C(C#N)c2nc3ccccc3nc2N2CCCCC2)cc1 (stereo unspecified) | 7.4% (inactive) |
| Cc1ccc2c(C)c(C(=O)Nc3c(C)n(C)n(-c4ccccc4)c3=O)oc2c1C | 22.4% (inactive) |
| Oc1ccc(N=Nc2c(O)ccc3ccccc23)cc1 | 17% (inactive) |
| Cc1ccc(C(=O)C[n+]2ccc3ccccc3c2)cc1 | 9% (inactive) |
| COc1ccc(NC(=O)COC(=O)C2CCC(C(C)(C)C)CC2)c([N+](=O)[O-])c1 (stereo unspecified) | 16.1% (inactive) |
| Cc1ccccc1N=C1NC(=O)/C(=C/c2cccn2-c2cccc(C(=O)O)c2)S1 | 10.7% (inactive) |
| Cc1ccc2nc(NC(=O)COC(=O)c3ccccn3)sc2c1 | -25.5% (inactive) |
| CCCCCCc1cc2cc(C(N)=O)c(=N)oc2cc1O | 1.5% (inactive) |
| COc1ccnc(Oc2ccccc2)c1C(=O)N/C=N/OCc1ccccc1F | 2.7% (inactive) |
| Cc1ccc(NC(=O)Nc2cnc3ccccc3c2)cc1 | -175% (inactive) |
| COc1ccc(Cl)c(OC)c1C(=O)NC(=O)Nc1nc(C)nc(C)n1 | 3.1% (inactive) |
| COc1ccc(NC(=O)c2cc([N+](=O)[O-])ccc2O)cc1 | 70.6% (active) |
| CC(C)C(c1nnnn1C1CCCCC1)N1CCOCC1 (stereo unspecified) | 0.1% (inactive) |
| O=C(N/N=C/c1ccc([N+](=O)[O-])o1)C1CC1 | 23.5% (inactive) |
| OCCCCCNc1ncnc2ccccc12 | 40.1% (inactive) |
| CCN(CC)C(=O)C1CCCN(Cc2ccccc2)C1 (stereo unspecified) | -6.7% (inactive) |
| O=C(CCS(=O)(=O)c1ccc2c(c1)NC(=O)CS2)NCc1cccs1 | 0.9% (inactive) |

| Structure (SMILES) | inhibition |
| --- | --- |
| COc1ccc(-n2cnnc2SCC(=O)c2ccc(S(=O)(=O)N3CCOCC3)cc2)cc1 | 2.6% (inactive) |
| COC(=O)C1CCN(C(=O)Cc2ccc(Br)cc2)CC1 | -8.4% (inactive) |
| O=[N+]([O-])c1ccc(Nc2ccccc2)c2nonc12 | 42% (inactive) |
| COc1cccc(/C=N/NC(=O)c2nnn(-c3nonc3N)c2C(C)C)c1 | 26.6% (inactive) |
| COC(=O)CCn1nnc(-c2ccc(C)cc2)n1 | -23.2% (inactive) |
| O=C(COc1ccc(Cl)cc1Cl)Nc1ccccc1NS(=O)(=O)c1cccs1 | 25.1% (inactive) |
| COc1ccc(NC(=O)c2ccc3c(c2)NC(=O)CS3)cc1S(=O)(=O)Nc1ccc(Br)cc1 | 3.4% (inactive) |
| CC(=O)NCC(=O)N[C@@H](CC(=O)OCc1ccccc1)C(=O)OCc1ccccc1 (Ac-Gly-Asp(OBn)-OBn) | 15.4% (inactive) |
| COc1ccccc1CCNC(=O)Nc1cccc([N+](=O)[O-])c1 | 13.6% (inactive) |
| Cc1nc(SCc2ccc(F)cc2)c2oc3ccccc3c2n1 | 11.8% (inactive) |
| Cc1nn(-c2nc3ccccc3[nH]2)c(=O)c2ccccc12 | 87.2% (active) |
| CN(C)C(=O)C(OC(=O)c1ccc2c(c1)CCCC2)c1ccccc1 (stereo unspecified) | 90.9% (active) |
| CCO[C@@H]1OC(C(=O)NCc2ccccc2)=C[C@H](c2ccc(Br)cc2)[C@H]1CCCO | -1.4% (inactive) |
| COc1ccccc1NC(=O)CSc1n[nH]c(-c2cccnc2)n1 | 8.6% (inactive) |
| COc1ccccc1/C=C/C(C)=O | -13.4% (inactive) |
| O=C(Cn1ncc2c3ccccc3n(Cc3ccc(F)cc3)c2c1=O)N1CCN(c2ncccn2)CC1 | 15.9% (inactive) |
| Cc1ccccc1OCC(=O)Nc1ccc(C(=O)Nc2ccccc2C(=O)O)cc1 | 33.3% (inactive) |
| COc1ccc(-n2c(C)cc(/C=C3\SC(=S)NC3=O)c2C)cc1 | -195% (inactive) |
| COCCCN=C1NN=C(c2cc(C)n(Cc3ccccc3Cl)c2C)CS1 | -30.7% (inactive) |
| Cc1cccc(NC(=O)CSc2ncnc3sc(C)c(C)c23)n1 | 36.5% (inactive) |
| COc1ccc(C(=O)Nc2ccc(NC(=O)c3cnccn3)cn2)cc1 | -1.7% (inactive) |
| CCOC(=O)C(=CNc1ccc(NC2=NCC(C)S2)cc1)C(=O)OCC (stereo unspecified) | 55.5% (active) |
| CCN(CC)CCNC(=O)c1ccc(NC(=O)Nc2cccc3ccccc23)cc1 | -10.7% (inactive) |

| Structure (SMILES) | inhibition |
| --- | --- |
| COc1ccc(S(=O)(=O)N2CCC(N3CCN(c4ccccc4)CC3)CC2)cc1 | 16.7% (inactive) |
| COc1ccc(S(=O)(=O)NCc2cccnc2)cc1OC | 6.9% (inactive) |
| O=S(=O)(Nc1cccc(-c2cn3cccnc3n2)c1)c1ccccc1 | 4.2% (inactive) |
| CCN(CC)c1ccc2cc(-c3nc4ccccc4[nH]3)c(=O)oc2c1 | -69.7% (inactive) |
| Cc1cc(-n2c(C)cc(C(=O)CSc3nc4ccccc4c(=O)n3Cc3ccco3)c2C)no1 | 18.1% (inactive) |
| Cc1cc(-c2ccccc2)nc(Cl)c1C#N | 17.2% (inactive) |
| CC1=NNC(=O)C1C(c1ccccc1)C1C(=O)NN=C1C (stereo unspecified) | 20.3% (inactive) |
| Cc1nc(N2CCN(c3ccccn3)CC2)c2c(C)c(C(=O)N3CCN(c4cccc(Cl)c4)CC3)sc2n1 | 38.7% (inactive) |
| CC(C(=O)NCc1ccccc1)N1CCN(c2ccc(F)cc2)CC1 (stereo unspecified) | 5.1% (inactive) |
| CCn1c(=O)c(C(=O)Nc2cnccn2)c(O)c2ccccc21 | 18.7% (inactive) |
| Cc1ccc(NS(=O)(=O)c2c(C)nc3sccn3c2=O)cc1C | 12.9% (inactive) |
| CC1(CC(=O)N/N=C/c2ccc(-c3ccc(C(=O)O)cc3)o2)OCCO1 | 17.9% (inactive) |
| CC1CCc2sc3ncnc(N4CCN(C)CC4)c3c2C1 (stereo unspecified) | 12.6% (inactive) |
| Cn1c(=O)cc(NCCc2ccccc2)[nH]c1=O | -8.7% (inactive) |
| CCCC(=O)NC(c1ccc(C)cc1)c1ccc2cccnc2c1O (stereo unspecified) | 13% (inactive) |
| COCc1cc(Sc2ccc(OC)cc2)nc(-c2ccccc2)n1 | 18.2% (inactive) |
| CCc1nc2ccccc2c(C(=O)OCC(=O)Nc2ccc(S(=O)(=O)N3CCOCC3)cc2)c1C | -9% (inactive) |
| CNC(C)C#Cc1ccc2c(=O)c3c(OC)cccc3oc2c1 (stereo unspecified) | -33.5% (inactive) |
| CCOC(=O)/C(C#N)=C1/SC(CC)C(=O)N1c1ccc(Br)cc1 (stereo unspecified) | -8.1% (inactive) |
| Cc1cccnc1NC(=O)c1cccc(S(=O)(=O)N2CCCc3ccccc32)c1 | 0.8% (inactive) |
| CCc1ccc(NC(=O)CC2C(=O)N(c3ccc(C)cc3)C(=O)N2C2CC2)cc1 (stereo unspecified) | -17.1% (inactive) |
| O=[N+]([O-])c1ccc(N2CCN(c3ccc(Cl)nn3)CC2)c(Cl)c1 | -52.2% (inactive) |
| c1ccc(CCSc2nccn2-c2ccccc2)cc1 | -141% (inactive) |

| Structure (SMILES) | inhibition |
| --- | --- |
| COCc1cc(C)nc(SCC(=O)Nc2ccccc2N2CCOCC2)c1C#N | 40% (inactive) |
| CCn1cc(CNC(=O)c2ccc3nc(Cc4ccccc4F)oc3c2)cn1 | 24.7% (inactive) |
| COc1cccc(/C=N/Nc2ncnc(N)c2[N+](=O)[O-])c1OC | -39.2% (inactive) |
| COc1ccc(CC(=O)Nc2cccnc2)cc1 | -3% (inactive) |
| c1ccc(-c2noc(-c3ccc4ccccc4c3)n2)nc1 | 45% (inactive) |
| COc1ccccc1CNC(=O)CCc1nnc2ccc(NCCCN3CCCC3=O)nn12 | 12.8% (inactive) |
| Cc1cc(C(=O)CSc2nnc3ccccn23)c(C)n1-c1ccccc1 | 66.8% (active) |
| Cc1ncc(CO)c(CNc2ccc(Oc3ccccc3)cc2)c1O | 50.4% (active) |
| O=C(Cc1c(Cl)cccc1Cl)Nc1ccncc1Cl | 13.2% (inactive) |
| Cc1nc2ncnn2c(N2CCN(C(c3ccccc3)c3ccccc3)CC2)c1C | 11.8% (inactive) |
| Cc1cc(C)c2c(N)c(C(=O)NN)sc2n1 | 0.7% (inactive) |
| Cc1ccccc1S(=O)(=O)Oc1cccc2c(O)cccc12 | 1.5% (inactive) |
| O=C(COC(=O)c1ccc(Br)cc1)NC1CCCC1 | 10.3% (inactive) |
| S=C(NCc1ccccc1)NN1CCOCC1 | 1.7% (inactive) |
| Cc1ccn2c(NC(=O)c3cccs3)c(-c3ccccc3)nc2c1 | 17.5% (inactive) |
| CCOC(=O)C1CCN(S(=O)(=O)c2c(C)n(C)c(=O)n(C)c2=O)CC1 | -0.5% (inactive) |
| Cc1ccc(OC(=O)COc2ccccc2C)c(-n2nc3ccccc3n2)c1 | 3% (inactive) |
| CCOc1ccccc1-n1c(SCC(=O)N2CCOCC2)nc2ccccc2c1=O | 24.9% (inactive) |
| OCCN1CCN(CC(O)COc2ccc(C34CC5CC(CC(C5)C3)C4)cc2)CC1 (stereo unspecified) | 6% (inactive) |
| CCC(=O)Nc1nnc(/C=C/c2ccccc2)s1 | -60.7% (inactive) |
| O=C(CCCn1c(=S)[nH]c2cc3c(cc2c1=O)OCO3)N1CCN(c2ccc(F)cc2)CC1 | 27.2% (inactive) |
| CCOCC(=O)Nc1cccc(Br)c1 | -5.5% (inactive) |
